Experimental data as given in ChEMBL document CHEMBL1961873, “Compounds: GSK PKIS; Assays: Nanosyn kinase panel” (2012).

Columns and labels:
[1] = target: T1, Inhibitor of nuclear factor kappa-B kinase subunit epsilon (Homo sapiens) (UniProt Q14164); details: at 1 µM;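 note: reported values are averaged percent inhibition figures against human IKKε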
T1 sequence (whole entry): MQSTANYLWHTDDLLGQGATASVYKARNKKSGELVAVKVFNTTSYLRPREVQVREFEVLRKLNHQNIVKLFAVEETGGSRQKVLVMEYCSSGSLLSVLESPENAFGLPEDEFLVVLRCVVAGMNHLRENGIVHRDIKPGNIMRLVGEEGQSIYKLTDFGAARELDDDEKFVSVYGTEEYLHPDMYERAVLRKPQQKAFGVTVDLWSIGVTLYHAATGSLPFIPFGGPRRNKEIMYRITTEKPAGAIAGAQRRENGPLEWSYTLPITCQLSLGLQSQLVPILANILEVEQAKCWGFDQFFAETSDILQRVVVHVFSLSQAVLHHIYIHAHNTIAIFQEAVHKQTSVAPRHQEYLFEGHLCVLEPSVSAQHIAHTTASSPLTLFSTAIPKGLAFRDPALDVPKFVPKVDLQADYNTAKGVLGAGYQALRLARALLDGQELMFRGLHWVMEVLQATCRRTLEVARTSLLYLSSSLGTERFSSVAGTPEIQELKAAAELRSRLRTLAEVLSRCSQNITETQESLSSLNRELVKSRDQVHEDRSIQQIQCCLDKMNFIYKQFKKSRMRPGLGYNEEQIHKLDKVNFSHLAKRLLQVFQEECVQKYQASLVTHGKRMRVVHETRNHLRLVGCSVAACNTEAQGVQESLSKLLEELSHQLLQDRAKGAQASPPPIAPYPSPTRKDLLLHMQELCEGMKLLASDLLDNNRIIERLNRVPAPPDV

[2] = target: T2, Serine/threonine-protein kinase Nek1 (Homo sapiens) (UniProt Q96PY6); details: at 0.1 µM
T2 sequence (whole entry): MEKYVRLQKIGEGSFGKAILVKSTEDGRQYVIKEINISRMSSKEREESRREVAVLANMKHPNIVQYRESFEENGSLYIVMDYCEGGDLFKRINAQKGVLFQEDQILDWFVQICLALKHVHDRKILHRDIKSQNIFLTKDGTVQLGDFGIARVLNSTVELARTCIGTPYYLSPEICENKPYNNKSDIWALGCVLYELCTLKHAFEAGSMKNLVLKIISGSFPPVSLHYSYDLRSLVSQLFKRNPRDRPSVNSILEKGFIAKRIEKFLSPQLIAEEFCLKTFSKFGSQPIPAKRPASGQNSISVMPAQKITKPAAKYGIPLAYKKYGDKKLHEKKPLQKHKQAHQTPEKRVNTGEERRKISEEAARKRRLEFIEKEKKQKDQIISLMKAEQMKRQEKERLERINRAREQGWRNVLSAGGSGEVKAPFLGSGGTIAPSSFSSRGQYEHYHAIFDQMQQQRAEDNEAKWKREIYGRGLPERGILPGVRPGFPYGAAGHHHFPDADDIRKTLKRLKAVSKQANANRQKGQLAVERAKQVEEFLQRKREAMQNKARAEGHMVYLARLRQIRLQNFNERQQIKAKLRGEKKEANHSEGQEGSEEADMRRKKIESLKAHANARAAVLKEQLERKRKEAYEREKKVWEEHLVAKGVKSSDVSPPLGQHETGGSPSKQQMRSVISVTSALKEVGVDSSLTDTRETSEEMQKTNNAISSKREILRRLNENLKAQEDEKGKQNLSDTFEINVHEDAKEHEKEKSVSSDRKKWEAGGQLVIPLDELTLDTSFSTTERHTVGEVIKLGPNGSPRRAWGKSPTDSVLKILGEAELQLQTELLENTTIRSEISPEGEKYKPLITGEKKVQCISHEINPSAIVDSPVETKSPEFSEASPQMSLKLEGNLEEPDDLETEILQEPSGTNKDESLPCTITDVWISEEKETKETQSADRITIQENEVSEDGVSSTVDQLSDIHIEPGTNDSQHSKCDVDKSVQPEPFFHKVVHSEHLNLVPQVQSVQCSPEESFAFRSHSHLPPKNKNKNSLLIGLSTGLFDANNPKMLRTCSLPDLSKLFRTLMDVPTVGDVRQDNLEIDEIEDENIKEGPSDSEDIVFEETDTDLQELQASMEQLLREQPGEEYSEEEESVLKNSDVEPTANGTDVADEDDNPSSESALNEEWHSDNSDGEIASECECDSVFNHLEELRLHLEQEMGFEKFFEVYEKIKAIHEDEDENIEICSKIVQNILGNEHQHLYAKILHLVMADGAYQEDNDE

[3] = target: T2, Serine/threonine-protein kinase Nek1 (Homo sapiens); details: at 1 µM
[4] = target: T3, Serine/threonine-protein kinase Nek2 (Homo sapiens) (UniProt P51955); details: at 0.1 µM
T3 sequence (whole entry): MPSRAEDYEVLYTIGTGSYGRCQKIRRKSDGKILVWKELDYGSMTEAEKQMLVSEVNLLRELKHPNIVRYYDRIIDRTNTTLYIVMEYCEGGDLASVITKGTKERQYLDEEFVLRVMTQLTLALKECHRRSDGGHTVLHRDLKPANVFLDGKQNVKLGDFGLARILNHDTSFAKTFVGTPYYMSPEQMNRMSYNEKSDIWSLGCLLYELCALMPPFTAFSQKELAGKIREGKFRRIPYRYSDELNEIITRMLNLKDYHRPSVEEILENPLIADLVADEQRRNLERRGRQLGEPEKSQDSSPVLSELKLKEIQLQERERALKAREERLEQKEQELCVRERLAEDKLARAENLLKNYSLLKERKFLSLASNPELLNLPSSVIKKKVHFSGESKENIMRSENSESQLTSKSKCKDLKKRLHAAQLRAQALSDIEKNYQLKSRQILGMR

[5] = target: T3, Serine/threonine-protein kinase Nek2 (Homo sapiens); details: at 1 µM
[6] = target: Serine/threonine-protein kinase Nek6 (Homo sapiens) (UniProt Q9HC98); details: at 0.1 µM
Chain of Serine/threonine-protein kinase Nek6 (Homo sapiens) (Q9HC98 whole entry): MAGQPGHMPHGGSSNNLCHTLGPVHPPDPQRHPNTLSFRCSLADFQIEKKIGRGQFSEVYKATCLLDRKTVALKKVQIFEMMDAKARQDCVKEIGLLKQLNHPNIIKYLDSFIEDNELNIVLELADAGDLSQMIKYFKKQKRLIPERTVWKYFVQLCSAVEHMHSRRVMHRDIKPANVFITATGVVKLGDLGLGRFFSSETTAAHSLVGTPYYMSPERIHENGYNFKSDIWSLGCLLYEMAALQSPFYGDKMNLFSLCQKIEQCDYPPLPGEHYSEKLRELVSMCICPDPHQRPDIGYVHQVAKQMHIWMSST

[7] = target: Serine/threonine-protein kinase Nek6 (Homo sapiens) (UniProt Q9HC98); details: at 1 µM
[8] = target: Serine/threonine-protein kinase Nek7 (Homo sapiens) (UniProt Q8TDX7); details: at 0.1 µM
Chain of Serine/threonine-protein kinase Nek7 (Homo sapiens) (Q8TDX7 whole entry, looked up): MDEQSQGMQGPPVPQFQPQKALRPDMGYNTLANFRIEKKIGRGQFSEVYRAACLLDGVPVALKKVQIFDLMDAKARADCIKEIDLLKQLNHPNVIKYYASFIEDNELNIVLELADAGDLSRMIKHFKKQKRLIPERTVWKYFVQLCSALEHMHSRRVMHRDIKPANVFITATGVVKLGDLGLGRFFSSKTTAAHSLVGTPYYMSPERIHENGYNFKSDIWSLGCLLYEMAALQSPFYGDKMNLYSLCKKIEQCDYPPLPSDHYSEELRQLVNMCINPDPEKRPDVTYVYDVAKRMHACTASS

[9] = target: Serine/threonine-protein kinase Nek7 (Homo sapiens) (UniProt Q8TDX7); details: at 1 µM
[10] = target: T4, Serine/threonine-protein kinase Nek9 (Homo sapiens) (UniProt Q8TD19); details: at 0.1 µM
T4 sequence (whole entry): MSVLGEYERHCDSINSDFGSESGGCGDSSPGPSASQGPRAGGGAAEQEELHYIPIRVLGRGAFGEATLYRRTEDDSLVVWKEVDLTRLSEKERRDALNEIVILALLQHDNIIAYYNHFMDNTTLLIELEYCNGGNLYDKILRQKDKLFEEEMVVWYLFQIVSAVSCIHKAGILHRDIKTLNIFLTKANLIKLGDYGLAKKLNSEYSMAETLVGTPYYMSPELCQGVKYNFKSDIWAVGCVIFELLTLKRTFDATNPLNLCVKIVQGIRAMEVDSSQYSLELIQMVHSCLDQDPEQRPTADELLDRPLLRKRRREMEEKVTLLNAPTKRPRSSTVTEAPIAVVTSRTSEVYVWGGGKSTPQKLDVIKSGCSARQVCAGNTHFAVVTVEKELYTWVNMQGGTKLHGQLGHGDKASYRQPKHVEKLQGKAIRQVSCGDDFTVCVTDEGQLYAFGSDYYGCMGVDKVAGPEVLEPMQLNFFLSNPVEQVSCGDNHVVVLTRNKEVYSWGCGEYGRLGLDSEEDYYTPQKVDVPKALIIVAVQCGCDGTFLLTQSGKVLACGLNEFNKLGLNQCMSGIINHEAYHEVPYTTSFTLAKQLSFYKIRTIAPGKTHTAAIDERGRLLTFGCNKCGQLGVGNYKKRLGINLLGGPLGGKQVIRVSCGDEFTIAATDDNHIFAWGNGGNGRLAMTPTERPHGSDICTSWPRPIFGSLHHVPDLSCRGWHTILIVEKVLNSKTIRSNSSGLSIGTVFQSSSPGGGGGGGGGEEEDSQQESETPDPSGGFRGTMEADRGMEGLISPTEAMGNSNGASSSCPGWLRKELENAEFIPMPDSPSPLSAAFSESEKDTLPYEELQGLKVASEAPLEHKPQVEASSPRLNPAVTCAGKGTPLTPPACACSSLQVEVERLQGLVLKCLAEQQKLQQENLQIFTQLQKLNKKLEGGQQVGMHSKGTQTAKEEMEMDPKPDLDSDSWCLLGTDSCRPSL

[11] = target: T4, Serine/threonine-protein kinase Nek9 (Homo sapiens); details: at 1 µM
[12] = target: Serine/threonine-protein kinase PLK1 (Homo sapiens) (UniProt P53350); details: at 0.1 µM
Chain of Serine/threonine-protein kinase PLK1 (Homo sapiens) (P53350 whole entry): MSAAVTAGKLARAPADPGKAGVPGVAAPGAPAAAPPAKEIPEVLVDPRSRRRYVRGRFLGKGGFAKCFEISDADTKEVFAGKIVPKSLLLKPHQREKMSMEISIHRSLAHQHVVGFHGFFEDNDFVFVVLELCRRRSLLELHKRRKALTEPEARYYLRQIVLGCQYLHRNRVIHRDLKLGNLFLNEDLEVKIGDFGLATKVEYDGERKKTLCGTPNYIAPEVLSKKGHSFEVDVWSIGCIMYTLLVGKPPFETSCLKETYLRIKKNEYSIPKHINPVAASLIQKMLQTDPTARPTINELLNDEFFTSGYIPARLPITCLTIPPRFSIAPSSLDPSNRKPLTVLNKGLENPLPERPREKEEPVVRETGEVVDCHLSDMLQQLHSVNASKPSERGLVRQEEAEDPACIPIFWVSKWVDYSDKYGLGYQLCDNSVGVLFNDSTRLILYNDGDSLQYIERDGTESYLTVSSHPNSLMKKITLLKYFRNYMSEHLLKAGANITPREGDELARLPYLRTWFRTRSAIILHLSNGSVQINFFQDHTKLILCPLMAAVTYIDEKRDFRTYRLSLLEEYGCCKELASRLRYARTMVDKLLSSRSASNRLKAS

[13] = target: Serine/threonine-protein kinase PLK1 (Homo sapiens) (UniProt P53350); details: at 1 µM
[14] = target: T5, Dual specificity protein kinase TTK (Homo sapiens) (UniProt P33981); details: at 0.1 µM
T5 sequence (whole entry): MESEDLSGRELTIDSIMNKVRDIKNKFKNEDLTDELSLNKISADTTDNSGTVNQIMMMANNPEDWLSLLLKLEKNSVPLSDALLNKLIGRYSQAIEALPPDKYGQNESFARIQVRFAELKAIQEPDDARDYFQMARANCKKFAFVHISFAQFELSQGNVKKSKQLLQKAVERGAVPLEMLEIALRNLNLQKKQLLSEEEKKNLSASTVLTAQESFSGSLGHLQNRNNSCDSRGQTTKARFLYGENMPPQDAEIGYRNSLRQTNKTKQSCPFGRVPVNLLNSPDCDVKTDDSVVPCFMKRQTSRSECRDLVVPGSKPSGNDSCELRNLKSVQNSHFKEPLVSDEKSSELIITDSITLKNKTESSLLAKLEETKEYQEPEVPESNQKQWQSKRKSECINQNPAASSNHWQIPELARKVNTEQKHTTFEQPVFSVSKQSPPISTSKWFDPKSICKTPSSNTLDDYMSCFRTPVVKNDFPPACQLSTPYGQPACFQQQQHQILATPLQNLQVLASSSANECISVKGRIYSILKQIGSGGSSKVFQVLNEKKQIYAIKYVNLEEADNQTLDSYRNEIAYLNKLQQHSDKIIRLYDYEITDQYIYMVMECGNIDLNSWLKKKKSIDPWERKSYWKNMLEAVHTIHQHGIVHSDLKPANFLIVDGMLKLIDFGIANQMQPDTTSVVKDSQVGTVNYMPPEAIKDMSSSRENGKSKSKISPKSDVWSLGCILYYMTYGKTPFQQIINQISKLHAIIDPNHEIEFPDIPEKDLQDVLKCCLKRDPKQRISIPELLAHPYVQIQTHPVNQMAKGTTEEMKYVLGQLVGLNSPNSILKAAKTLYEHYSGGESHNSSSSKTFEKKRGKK

[15] = tested on: T6, Receptor-type tyrosine-protein kinase FLT3 (Homo sapiens), P36888 [D835Y]; details: at 1 µM
T6 sequence (whole entry): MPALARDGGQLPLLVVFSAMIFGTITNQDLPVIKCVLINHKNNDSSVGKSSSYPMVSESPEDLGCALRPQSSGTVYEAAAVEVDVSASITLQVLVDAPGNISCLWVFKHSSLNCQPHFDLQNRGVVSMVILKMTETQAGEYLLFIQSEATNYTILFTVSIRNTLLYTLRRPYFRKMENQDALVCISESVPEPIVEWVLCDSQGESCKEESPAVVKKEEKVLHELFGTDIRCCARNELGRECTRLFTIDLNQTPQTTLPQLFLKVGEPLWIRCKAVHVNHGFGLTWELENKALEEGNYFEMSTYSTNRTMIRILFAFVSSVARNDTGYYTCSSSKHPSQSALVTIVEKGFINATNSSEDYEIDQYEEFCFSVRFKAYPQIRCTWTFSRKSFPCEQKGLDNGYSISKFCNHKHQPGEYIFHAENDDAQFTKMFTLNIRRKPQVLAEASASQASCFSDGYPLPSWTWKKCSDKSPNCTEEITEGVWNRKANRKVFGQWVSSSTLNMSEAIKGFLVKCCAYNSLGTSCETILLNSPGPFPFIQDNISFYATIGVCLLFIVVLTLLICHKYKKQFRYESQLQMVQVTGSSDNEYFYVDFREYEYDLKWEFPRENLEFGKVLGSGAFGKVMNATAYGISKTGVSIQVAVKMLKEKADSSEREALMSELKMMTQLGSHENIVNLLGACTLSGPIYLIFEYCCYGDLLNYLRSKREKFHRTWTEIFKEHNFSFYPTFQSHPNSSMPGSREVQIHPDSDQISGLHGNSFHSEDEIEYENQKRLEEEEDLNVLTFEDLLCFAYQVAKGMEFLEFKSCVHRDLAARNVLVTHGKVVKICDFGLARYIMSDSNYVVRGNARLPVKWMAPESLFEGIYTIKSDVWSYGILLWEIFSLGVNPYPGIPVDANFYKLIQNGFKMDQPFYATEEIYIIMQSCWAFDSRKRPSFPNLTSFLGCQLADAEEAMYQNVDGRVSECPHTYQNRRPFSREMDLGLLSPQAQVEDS

[16] = target: Vascular endothelial growth factor receptor 3 (Homo sapiens) (UniProt P35916); details: at 0.1 µM
Chain of Vascular endothelial growth factor receptor 3 (Homo sapiens) (P35916 whole entry): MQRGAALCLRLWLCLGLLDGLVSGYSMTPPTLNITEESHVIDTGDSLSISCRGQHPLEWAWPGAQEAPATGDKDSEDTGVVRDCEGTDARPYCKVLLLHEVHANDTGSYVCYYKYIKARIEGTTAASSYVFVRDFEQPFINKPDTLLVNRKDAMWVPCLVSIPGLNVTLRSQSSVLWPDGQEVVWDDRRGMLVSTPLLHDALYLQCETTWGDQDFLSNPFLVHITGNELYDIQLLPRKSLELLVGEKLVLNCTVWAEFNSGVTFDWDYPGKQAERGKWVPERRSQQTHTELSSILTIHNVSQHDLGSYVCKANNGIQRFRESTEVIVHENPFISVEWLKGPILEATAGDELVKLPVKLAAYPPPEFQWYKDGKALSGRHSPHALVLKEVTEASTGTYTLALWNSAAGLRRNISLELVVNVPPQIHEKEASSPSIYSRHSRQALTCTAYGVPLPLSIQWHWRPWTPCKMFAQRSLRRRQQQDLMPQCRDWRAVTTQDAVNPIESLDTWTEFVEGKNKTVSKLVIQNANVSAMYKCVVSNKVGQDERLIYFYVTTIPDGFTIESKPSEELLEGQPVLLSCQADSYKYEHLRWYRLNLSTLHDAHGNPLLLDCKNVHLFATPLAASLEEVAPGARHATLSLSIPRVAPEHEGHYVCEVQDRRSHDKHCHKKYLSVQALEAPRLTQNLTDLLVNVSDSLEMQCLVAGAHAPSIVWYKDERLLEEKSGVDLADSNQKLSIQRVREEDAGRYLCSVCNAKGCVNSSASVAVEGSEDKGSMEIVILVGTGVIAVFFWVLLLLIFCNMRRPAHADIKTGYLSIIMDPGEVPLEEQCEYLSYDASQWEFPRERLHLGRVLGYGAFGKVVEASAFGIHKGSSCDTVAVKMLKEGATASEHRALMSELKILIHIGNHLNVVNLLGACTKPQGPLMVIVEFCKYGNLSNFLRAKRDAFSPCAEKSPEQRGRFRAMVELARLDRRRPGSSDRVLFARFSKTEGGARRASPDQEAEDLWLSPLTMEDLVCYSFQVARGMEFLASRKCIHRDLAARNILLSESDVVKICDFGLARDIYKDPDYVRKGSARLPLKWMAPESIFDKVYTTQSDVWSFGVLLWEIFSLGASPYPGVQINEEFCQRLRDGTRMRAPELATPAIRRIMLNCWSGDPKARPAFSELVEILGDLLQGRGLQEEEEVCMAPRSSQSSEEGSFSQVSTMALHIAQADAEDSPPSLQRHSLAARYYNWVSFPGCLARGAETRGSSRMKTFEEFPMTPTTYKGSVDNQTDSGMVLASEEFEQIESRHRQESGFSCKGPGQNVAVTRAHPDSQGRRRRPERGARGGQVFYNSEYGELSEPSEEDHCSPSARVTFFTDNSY

[17] = target: Vascular endothelial growth factor receptor 3 (Homo sapiens) (UniProt P35916); details: at 1 µM
[18] = target: Macrophage colony-stimulating factor 1 receptor (Homo sapiens) (UniProt P07333); details: at 0.1 µM
Chain of Macrophage colony-stimulating factor 1 receptor (Homo sapiens) (P07333 whole entry): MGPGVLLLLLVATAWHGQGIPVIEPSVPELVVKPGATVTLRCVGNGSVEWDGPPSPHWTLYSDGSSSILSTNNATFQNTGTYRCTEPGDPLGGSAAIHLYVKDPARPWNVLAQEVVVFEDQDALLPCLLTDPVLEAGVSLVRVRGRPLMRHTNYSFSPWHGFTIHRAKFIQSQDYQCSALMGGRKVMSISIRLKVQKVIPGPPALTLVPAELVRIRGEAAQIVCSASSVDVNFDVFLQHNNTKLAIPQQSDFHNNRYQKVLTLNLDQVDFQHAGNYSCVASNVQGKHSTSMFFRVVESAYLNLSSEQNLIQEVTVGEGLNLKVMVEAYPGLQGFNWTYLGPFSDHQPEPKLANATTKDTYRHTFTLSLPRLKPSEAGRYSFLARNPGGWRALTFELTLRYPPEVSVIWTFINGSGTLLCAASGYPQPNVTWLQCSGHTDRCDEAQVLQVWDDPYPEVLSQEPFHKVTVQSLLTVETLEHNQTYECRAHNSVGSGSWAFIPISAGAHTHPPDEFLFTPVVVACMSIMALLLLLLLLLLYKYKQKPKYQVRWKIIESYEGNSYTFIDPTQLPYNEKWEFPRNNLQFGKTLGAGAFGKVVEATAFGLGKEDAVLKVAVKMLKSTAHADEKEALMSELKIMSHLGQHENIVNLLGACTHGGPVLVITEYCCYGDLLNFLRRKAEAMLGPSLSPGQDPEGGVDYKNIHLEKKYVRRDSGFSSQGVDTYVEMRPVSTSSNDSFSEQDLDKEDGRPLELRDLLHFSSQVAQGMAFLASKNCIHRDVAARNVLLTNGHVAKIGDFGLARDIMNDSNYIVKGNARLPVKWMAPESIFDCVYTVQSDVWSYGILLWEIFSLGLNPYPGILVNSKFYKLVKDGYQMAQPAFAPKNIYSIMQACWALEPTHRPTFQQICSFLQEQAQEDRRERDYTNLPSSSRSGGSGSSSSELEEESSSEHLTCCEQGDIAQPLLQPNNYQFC

[19] = target: Macrophage colony-stimulating factor 1 receptor (Homo sapiens) (UniProt P07333); details: at 1 µM
[20] = target: Tyrosine-protein kinase Fyn (Homo sapiens) (UniProt P06241); details: at 0.1 µM
Chain of Tyrosine-protein kinase Fyn (Homo sapiens) (P06241 2-537 limits assumed): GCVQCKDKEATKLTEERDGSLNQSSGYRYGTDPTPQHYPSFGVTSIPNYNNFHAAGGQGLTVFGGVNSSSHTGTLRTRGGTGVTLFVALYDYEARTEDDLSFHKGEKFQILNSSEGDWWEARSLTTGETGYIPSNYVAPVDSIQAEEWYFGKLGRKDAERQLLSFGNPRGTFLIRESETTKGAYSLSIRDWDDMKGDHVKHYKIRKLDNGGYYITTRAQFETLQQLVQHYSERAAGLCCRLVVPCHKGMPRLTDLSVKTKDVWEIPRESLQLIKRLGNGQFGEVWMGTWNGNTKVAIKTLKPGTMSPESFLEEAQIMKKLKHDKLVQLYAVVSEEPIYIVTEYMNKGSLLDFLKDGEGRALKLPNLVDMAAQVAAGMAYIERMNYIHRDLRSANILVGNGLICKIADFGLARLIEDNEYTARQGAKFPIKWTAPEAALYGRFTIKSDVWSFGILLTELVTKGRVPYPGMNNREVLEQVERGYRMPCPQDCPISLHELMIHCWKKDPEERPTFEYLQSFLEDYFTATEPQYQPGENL

Compound | inhibition [1] [%] | inhibition [2] [%] | inhibition [3] [%] | inhibition [4] [%] | inhibition [5] [%] | inhibition [6] [%] | inhibition [7] [%] | inhibition [8] [%] | inhibition [9] [%] | inhibition [10] [%] | inhibition [11] [%] | inhibition [12] [%] | inhibition [13] [%] | inhibition [14] [%] | inhibition [15] [%] | inhibition [16] [%] | inhibition [17] [%] | inhibition [18] [%] | inhibition [19] [%] | inhibition [20] [%]
CC(C)c1ccc(-c2cc(-c3c[nH]nc3-c3ccccn3)ccn2)cc1 | 1.35 | 0.4 | 0.95 | 1.77 | 1.63 | 1.08 | -0.92 | 2.44 | 0.94 | 3.68 | 2.93 | 0.48 | 0.41 | 2.65 | 1.71 | 1.37 | 5.15 | 0.03 | 3.63 | 1.14
COc1ccc(-c2nn3ncccc3c2-c2ccnc(Nc3ccc(F)c(F)c3)n2)cc1 | 88.2 | 1.08 | 2.15 | 3.89 | 2.89 | 3.33 | 5.18 | 3.7 | 4.42 | 7.45 | 7.17 | 1.8 | 2.27 | 15.1 | 2.1 | 4.09 | 8.94 | 5.19 | 14.8 | 2.85
